The results in this text go back to PubChem BioAssay (NCATS).

Molecules are shown by their SMILES. Records with an inconclusive call do not appear. A call without a number means that no potency is given here. Unmarked numbers belong to inactive results. The source made the active and inactive calls. Calls come from the whole dose curve; as a rule, active = well fitted inhibition curve with a large enough effect; inconclusive = small, poorly fitted or top-dose-only effect; inactive = no such curve, though single readings can be large or run the other way. Where a SMILES comes first, the peptide text is derived from it.
Potency is the fitted concentration of half-maximal effect.

The first assay concerns Zika virus NS2B-NS3 protease (unlinked complex). Put plainly: Primary screen GU Rhodamine qHTS for Zika virus inhibitors: Unlinked NS2B-NS3 protease assay (AID 1347159). Note: nearly all actives have a fitted effect of over 60% in size. Conditions: Recombinant ZIKV NS2B-NS3 protease, Rhodamine110 substrate fluorescence; series mostly up to 107 µM. In short, it runs like this:
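Percent inhibition came from the 15-min rise in Rhodamine110 fluorescence (1.5 microM substrate, ~15% conversion), normalized to no-inhibitor and no-enzyme wells and Hill-fitted. Unlinked protease, 25 nM, pH 8.0 Tris buffer; compounds up to 114 microM, 15-min preincubation.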
In the case of `CC1(C)CC[C@]2(C(=O)O[C@@H]3O[C@H](CO)[C@@H](O)[C@H](O)[C@H]3O)CC[C@]3(C)C(=CCC4[C@@]5(C)CC[C@H](O[C@@H]6O[C@H](C(=O)O)[C@@H](O[C@@H]7O[C@H](CO)[C@@H](O)[C@H](O)[C@H]7O)[C@H](O)[C@H]6O)C(C)(C)C5CC[C@]43C)C2C1` (stereo not given in full), the Potency result is “inactive”. For `CSCC1OC(n2cnc3c(N)ncnc32)C(O)C1O` (stereo not given), the Potency entry was “inactive”. Still for that read-out and setting: the value for `CCC(C)/C=C(C)/C=C/C1=CC2=C(Cl)C(=O)C(C)(O)C(=O)C2(O)C(OC)O1` (stereo not given) was 15.8 µM (active). Still for that read-out and setting: the value for `CC(=O)/C=C/C1(O)C(C)(C)CC(O)CC1(C)O` (stereo not given) was “inactive”; that for `OC[C@H]1O[C@@H](OC[C@H]2O[C@@H](OCc3ccccc3)[C@H](O)[C@@H](O)[C@@H]2O)[C@H](O)[C@@H](O)[C@@H]1O` was “inactive”. For the compound `COC(=O)C1=CO[C@@H](O[C@@H]2O[C@H](CO)[C@@H](O)[C@H](O)[C@H]2O)[C@H]2[C@@H]1[C@H](O)C[C@]2(C)O`, the Potency result was “inactive”.

On to `CC(C)=CCC/C(C)=C/CO[C@@H]1O[C@H](CO[C@@H]2OC[C@](O)(CO)[C@H]2O)[C@@H](O)[C@H](O)[C@H]1O`, for which the Potency entry was “inactive”. Still for that read-out and setting: in the case of `CC(=C\C(C)O)/C=C(\C)C(=O)CC1CC(CC(N)=O)CC(=O)O1` (stereo not given) it was “inactive”; in that of `C=CCC1=C[C@]2(OC)[C@H](C)[C@@H](c3ccc(OC)c(OC)c3)O[C@]2(OC)CC1=O`, “inactive”. Same read-out and setting: the value for `O=C(C[C@@H]1C(C(=O)O)=CO[C@@H](O[C@@H]2O[C@H](CO)[C@@H](O)[C@H](O)[C@H]2O)/C1=C\CO)OCCc1ccc(O)cc1` was “inactive”.

Take `CC1(C)CC[C@]2(C(=O)O[C@@H]3O[C@H](CO[C@@H]4O[C@H](CO[C@@H]5O[C@H](CO)[C@H](O)[C@H](O)[C@H]5O)[C@@H](O)[C@H](O)[C@H]4O)[C@@H](O)[C@H](O[C@@H]4O[C@H](CO)[C@@H](O)[C@H](O)[C@H]4O)[C@H]3O)[C@H](O)C[C@]3(C)C(=CCC4[C@@]5(C)CC[C@H](O[C@@H]6OC[C@@H](O)[C@H](O)[C@H]6O)[C@@](C)(C(=O)O)C5CC[C@]43C)[C@@H]2C1` (stereo not given in full): the activity change, negative = inhibition is 8.5% [at 19.1 µM]. For `C[C@H](/C=C/[C@@]1(O)[C@H](C)CC(=O)CC1(C)C)O[C@@H]1O[C@H](CO[C@@H]2OC[C@@H](O)[C@H](O)[C@H]2O)[C@@H](O)[C@H](O)[C@H]1O`, the Potency entry is “inactive”.

`CC(=O)OC[C@@]12C(=O)C[C@@H](C)[C@]3(C[C@@H](c4ccoc4)OC3=O)[C@H]1CC[C@H](OC(C)=O)[C@]21CO1`: the Potency entry was “inactive”.

Regarding `COc1cc2nc(=NC(=O)c3cccnc3)n3c(c2cc1OC)NCC3`, the Potency result was “inactive”. Consider `Cc1occc(=O)c1O[C@@H]1O[C@H](COC(=O)CC(C)(O)CC(=O)O)[C@@H](O)[C@H](O)[C@H]1O` (stereo not given in full), for which the Potency result was “inactive”. Same read-out and setting: in the case of `CN(C)CC(c1ccc(O)cc1)C1(O)CCCCC1` (stereo not given) it was “inactive”; in that of `COC(=O)C(CC1(O)c2ccccc2N2C(=O)C(CC(C)C)NC21)n1cnc2ccccc2c1=O` (stereo not given), “inactive”; in that of `Cc1cc(CNC(=O)c2cc(C(=O)NCc3ccc(F)c(C)c3)ncn2)ccc1F`, “inactive”. `COC(=O)C1=CO[C@@H](O[C@@H]2O[C@H](CO)[C@@H](O)[C@H](O)[C@H]2O)C2C1CC(O)C2C` (stereo not given in full): the Potency result is “inactive”. Consider `CC/C=C/C=C/C1(C)OC(CC(CO)OC)=CC1=O` (stereo not given), for which the Potency result was “inactive”. Regarding `C=CC(C)(O)CC/C=C(\C)C(=O)O[C@@H]1[C@@H](O)[C@H](OC(C)(C=C)CC/C=C(\C)C(=O)O)O[C@H](CO)[C@H]1OC(=O)/C(C)=C/CCC(C)(O)C=C` (stereo not given in full), the Potency entry is “inactive”. Take `COC(=O)C(CC1CCCC1)c1ccc(S(C)(=O)=O)cc1` (stereo not given): the Potency entry was “inactive”. On the same count and under the same terms, the value for `NC(N)=NCCC[C@H](NC(=O)c1sccc1NS(=O)(=O)c1cccc2nsnc12)C(=O)O` was “inactive”; that for `C=C(C(=O)OC)[C@]12O[C@@](C)(CC[C@@]3(O)/C(=C\C)C(=O)O[C@]3(C)C[C@@H]1OC(=O)C(CO)CN1CCCC1C(=O)O)CC2=O` (stereo not given in full) was “inactive”; that for `CC1(C)[C@@H]2CC=C(CO[C@@H]3O[C@H](CO[C@@H]4OC[C@H](O)[C@H](O)[C@H]4O)[C@@H](O)[C@H](O)[C@H]3O)[C@H]1C2` was “inactive”. For the compound `CC(C)NC(=O)c1ccc(C#Cc2ccncc2)cn1`, the Potency result was “inactive”. Still for that read-out and setting: the value for `CC1CCC2(C(=O)O)CCC3(C)C(=CCC4C5(C)C[C@@H](O)[C@@H](O)C(C)(CO)C5CCC43C)C2C1(C)O` (stereo not given in full) was “inactive”; that for `O=C(O)C(Cc1ccccc1)NC(=O)C1CCCN1` (stereo not drawn) (H-Pro-Phe-OH; configuration not given here) was “inactive”.

As to `CC1CCC2(C(=O)OC3OC(CO)C(O)C(O)C3O)CCC3(C)C(=CCC4C5(C)CCC(O)C(C)(CO)C5CCC43C)C2C1(C)O` (stereo not given), the Potency entry is “inactive”.

With `Cc1onc(-c2c(Cl)cccc2Cl)c1CC(=O)NCc1ccc(OCC(F)(F)F)nc1`, the Potency result was “inactive”.

Another assay relates to Zika virus NS2B-NS3 protease (linked construct). Nature of the assay: Primary screen NINDS Rhodamine qHTS for Zika virus inhibitors (AID 1347160). Note: nearly all actives have a fitted effect of over 55% in size. Conditions: purified NS2B-NS3 protease, Rhodamine110 substrate fluorescence; series mostly up to 33.1 µM. An outline of the steps:
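Rhodamine110-peptide cleavage (1.5 µM substrate) by 25 nM linked NS2B-NS3 enzyme at pH 8.0 (Tris, Tween 20), after 15 min RT preincubation with compounds; 15-min fluorescence change normalized to controls and Hill-fitted.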
For orientation: Quantitative high-throughput screening tests each substance at several concentrations.
With `C=C1[C@H](OC(C)=O)[C@H]2[C@@H](OC(C)=O)C(C)C[C@]2(OC(C)=O)C(=O)[C@H](C)/C=C/C(C)(C)C(=O)[C@H](OC(=O)C(C)C)[C@H]1OC(C)=O` (stereo not given in full), the Potency result was “inactive”. Turning to `COc1cc(O)cc(O[C@@H]2O[C@H](CO)[C@@H](O[C@@H]3OC[C@](O)(CO)[C@H]3O)[C@H](O)[C@H]2O)c1OC`, the Potency entry was “inactive”. Turning to `CC(C)CC[C@@H](O)[C@](C)(O)[C@H]1CC[C@@]2(O)C3=CC(=O)[C@@H]4C[C@@H](O)[C@@H](O)C[C@]4(C)[C@H]3CC[C@]12C`, the Potency result is “inactive”. Same read-out and setting: in the case of `N#CC1C(=O)N=C(c2cc(Cl)ccc2O)C=C1c1cc(OCc2ccccc2)cc(OCc2ccccc2)c1` (stereo not given) it was “inactive”; in that of `C=C(C)C(O)COc1ccc(CC(=O)O)cc1` (stereo not given), “inactive”; in that of `C=CCc1ccc(O[C@@H]2O[C@H](CO)[C@@H](O)[C@H](O)[C@H]2O)c(O[C@@H]2O[C@H](CO)[C@@H](O)[C@H](O)[C@H]2O)c1`, “inactive”. Same read-out and setting: in the case of `C[C@H]1CC[C@@]2(OC1)O[C@H]1CC3C4CC[C@H]5C[C@@H](O[C@@H]6O[C@H](CO)[C@H](O[C@@H]7O[C@H](CO)[C@@H](O)[C@H](O[C@@H]8OC[C@@H](O)[C@H](O)[C@H]8O)[C@H]7O[C@@H]7O[C@H](CO)[C@@H](O)[C@H](O)[C@H]7O)[C@H](O)[C@H]6O)[C@H](O)C[C@]5(C)C4=CC(=O)[C@]3(C)[C@H]1[C@@H]2C` (stereo not given in full) it was “inactive”; in that of `CC1=C(CO)C2(C)CCCC(C)(C)C2C(O)C1O` (stereo not given), “inactive”. Same read-out and setting: the value for `C=C(C)[C@@H]1CC[C@]2(C(=O)O)CC[C@]3(C)C(CCC4[C@]5(C)C(CC[C@]43C)C(C)(C)[C@@H](O)[C@@H]5C(=O)O)C12` (stereo not given in full) was “inactive”. Consider `CC1(C)CC[C@]2(C(=O)O[C@@H]3O[C@H](CO)[C@@H](O)[C@H](O)[C@H]3O)CC[C@]3(C)C(=CCC4[C@@]5(C)CC[C@H](O[C@@H]6O[C@H](C(=O)O)[C@@H](O[C@@H]7O[C@H](CO)[C@@H](O)[C@H](O)[C@H]7O)[C@H](O)[C@H]6O)C(C)(C)C5CC[C@]43C)C2C1` (stereo not given in full), for which the Potency entry was “inactive”. On the same count and under the same terms, in the case of `CSCC1OC(n2cnc3c(N)ncnc32)C(O)C1O` (stereo not given) it was “inactive”; in that of `CCC(C)/C=C(C)/C=C/C1=CC2=C(Cl)C(=O)C(C)(O)C(=O)C2(O)C(OC)O1` (stereo not given), 10 µM (active).

As for `CC(=O)/C=C/C1(O)C(C)(C)CC(O)CC1(C)O` (stereo not given), the Potency entry was “inactive”.

With `OC[C@H]1O[C@@H](OC[C@H]2O[C@@H](OCc3ccccc3)[C@H](O)[C@@H](O)[C@@H]2O)[C@H](O)[C@@H](O)[C@@H]1O`, the Potency result is “inactive”.

Take `COC(=O)C1=CO[C@@H](O[C@@H]2O[C@H](CO)[C@@H](O)[C@H](O)[C@H]2O)[C@H]2[C@@H]1[C@H](O)C[C@]2(C)O`: the Potency entry was “inactive”.

In the case of `CC(C)=CCC/C(C)=C/CO[C@@H]1O[C@H](CO[C@@H]2OC[C@](O)(CO)[C@H]2O)[C@@H](O)[C@H](O)[C@H]1O`, the Potency result was “inactive”. Still for that read-out and setting: the value for `CC(=C\C(C)O)/C=C(\C)C(=O)CC1CC(CC(N)=O)CC(=O)O1` (stereo not given) was “inactive”; that for `C=CCC1=C[C@]2(OC)[C@H](C)[C@@H](c3ccc(OC)c(OC)c3)O[C@]2(OC)CC1=O` was “inactive”; that for `O=C(C[C@@H]1C(C(=O)O)=CO[C@@H](O[C@@H]2O[C@H](CO)[C@@H](O)[C@H](O)[C@H]2O)/C1=C\CO)OCCc1ccc(O)cc1` was “inactive”. Still for that read-out and setting: in the case of `CC1(C)CC[C@]2(C(=O)O[C@@H]3O[C@H](CO[C@@H]4O[C@H](CO[C@@H]5O[C@H](CO)[C@H](O)[C@H](O)[C@H]5O)[C@@H](O)[C@H](O)[C@H]4O)[C@@H](O)[C@H](O[C@@H]4O[C@H](CO)[C@@H](O)[C@H](O)[C@H]4O)[C@H]3O)[C@H](O)C[C@]3(C)C(=CCC4[C@@]5(C)CC[C@H](O[C@@H]6OC[C@@H](O)[C@H](O)[C@H]6O)[C@@](C)(C(=O)O)C5CC[C@]43C)[C@@H]2C1` (stereo not given in full) it was “inactive”; in that of `C[C@H](/C=C/[C@@]1(O)[C@H](C)CC(=O)CC1(C)C)O[C@@H]1O[C@H](CO[C@@H]2OC[C@@H](O)[C@H](O)[C@H]2O)[C@@H](O)[C@H](O)[C@H]1O`, “inactive”.

For `CC(=O)OC[C@@]12C(=O)C[C@@H](C)[C@]3(C[C@@H](c4ccoc4)OC3=O)[C@H]1CC[C@H](OC(C)=O)[C@]21CO1`, the Potency result is “inactive”.

Consider `COc1cc2nc(=NC(=O)c3cccnc3)n3c(c2cc1OC)NCC3`, for which the Potency result is “inactive”. On to `Cc1occc(=O)c1O[C@@H]1O[C@H](COC(=O)CC(C)(O)CC(=O)O)[C@@H](O)[C@H](O)[C@H]1O` (stereo not given in full), for which the Potency entry was “inactive”. Still for that read-out and setting: in the case of `CN(C)CC(c1ccc(O)cc1)C1(O)CCCCC1` (stereo not given) it was “inactive”.

For the compound `COC(=O)C(CC1(O)c2ccccc2N2C(=O)C(CC(C)C)NC21)n1cnc2ccccc2c1=O` (stereo not given), the Potency result is “inactive”. Turning to `Cc1cc(CNC(=O)c2cc(C(=O)NCc3ccc(F)c(C)c3)ncn2)ccc1F`, the Potency entry is “inactive”. On the same count and under the same terms, the value for `COC(=O)C1=CO[C@@H](O[C@@H]2O[C@H](CO)[C@@H](O)[C@H](O)[C@H]2O)C2C1CC(O)C2C` (stereo not given in full) was “inactive”. The same measure, in the same setting: the value for `CC/C=C/C=C/C1(C)OC(CC(CO)OC)=CC1=O` (stereo not given) was “inactive”; that for `C=CC(C)(O)CC/C=C(\C)C(=O)O[C@@H]1[C@@H](O)[C@H](OC(C)(C=C)CC/C=C(\C)C(=O)O)O[C@H](CO)[C@H]1OC(=O)/C(C)=C/CCC(C)(O)C=C` (stereo not given in full) was “inactive”.
